HPGD block: HPGD (human) dehydrogenase inhibition; P15428; purified HPGD, NADH fluorescence kinetic, PGE2 substrate; Potency, µM, actives largely listed as inhibitors; actives 4.3% (n = 150,000)
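20 nM HPGD preincubated 15 min at room temperature with compound in 50 mM Tris-HCl pH 8, 0.01% Tween 20. Started with 1 mM NAD+ and 30 uM prostaglandin E2; NADH fluorescence (360/450 nm) read 5 times over 30-s intervals, last minus first.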
PNC assembly inh: inhibitors of perinucleolar compartment assembly. PC3M PTB-GFP, PNC prevalence imaging, 16 h; active compounds read low. actives 3.1% (n = 140,000). AID 2417. activity change (PNC), negative = inhibition, % at 10 µM;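 active means readout at or below -70, meaning at least 70% loss of cells showing the perinucleolar compartment, a nuclear body marking cancer cells; inconclusive means readout between -30 and a set limit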
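PC3M cells stably expressing PTB-GFP, 750–1000 cells/well, treated 16 h at 37 °C with compound (23 nl of library stock), in duplicate. After paraformaldehyde fixation and Hoechst stain, imaged at 20x; PNC prevalence scored by image analysis.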
Luc counter: Kinase-Glo luciferase inhibition (counter-screen) | Q27757 | Kinase-Glo luciferase, ATP luminescence, 8 min | Potency, µM (highest dose often 38.3 µM), actives largely listed as inhibitors | actives 0.28% (n = 200,000); active means well fitted inhibition curve with a large enough effect; inconclusive means small, poorly fitted or top-dose-only effect; further: nearly all actives have a fitted effect of over 60% in size
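Inhibition of Kinase-Glo luciferase light generation was assessed at 10 uM ATP in pH 7.2 imidazole buffer, with luminescence measured after eight minutes at ambient temperature.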
ALDH1A1 inh: blocks purified human ALDH1A1 activity; P00352; Purified ALDH1A1, NADH fluorescence, propionaldehyde substrate; Potency, µM (titrated, usually from 75.3 µM), most hits filed as inhibitors; actives 7.3% (n = 220,000); AID 1030
Target sequence (P00352 whole entry, looked up): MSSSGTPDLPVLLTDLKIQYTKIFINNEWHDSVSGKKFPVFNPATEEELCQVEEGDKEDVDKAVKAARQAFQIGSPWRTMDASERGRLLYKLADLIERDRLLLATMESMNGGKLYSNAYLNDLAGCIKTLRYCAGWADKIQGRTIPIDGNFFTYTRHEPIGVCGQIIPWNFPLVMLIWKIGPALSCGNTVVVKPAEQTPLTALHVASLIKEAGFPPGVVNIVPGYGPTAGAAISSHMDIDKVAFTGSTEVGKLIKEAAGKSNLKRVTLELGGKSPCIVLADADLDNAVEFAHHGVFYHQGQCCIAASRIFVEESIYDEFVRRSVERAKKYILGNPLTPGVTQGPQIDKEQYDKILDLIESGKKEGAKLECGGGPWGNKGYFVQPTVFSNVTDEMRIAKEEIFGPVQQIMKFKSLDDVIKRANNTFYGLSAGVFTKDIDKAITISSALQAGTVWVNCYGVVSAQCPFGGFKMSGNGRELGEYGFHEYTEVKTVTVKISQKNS
LMNA splice mod: changes lamin A minigene splicing in HeLa cells; HeLa LMNA splicing GFP/RFP minigene ratio, 48 h; Potency, µM (series often up to 46.1 µM), most hits filed as inhibitors; actives 0.01% (n = 200,000); AID 1487; active means well fitted inhibition curve with a large enough effect in the signal ratio, with a control signal flat, not every such curve was filed as active; inconclusive means small, poorly fitted or top-dose-only effect, or effect the other way, or a change in a side signal; the % refers to the signal ratio
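S3 HeLa cells stably expressing lamin A-EGFP splicing minigene plus DsRed2, 600 cells/well, 48 h compound exposure at 37C. Laser-scanning cytometry; analysed as GFP (500-530 nm)/RFP (575-640 nm) total intensity ratio; 0.5% DMSO vehicle.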
Each line names hits and unclear results; the compound was inactive in the other large screens. Shown are actives, neighbours in structure and some others; about 10% of the full set was active somewhere. Unless noted, the call rests on the fitted dose curve; in most records, active means well fitted inhibition curve with a large enough effect (not every such curve was filed as active); inconclusive means small, poorly fitted or top-dose-only effect, or another doubt; inactive means no such curve, though single readings can be large or run the other way.

Nc1nc2c(ncn2C2CC(O)C(CO)O2)c(=O)[nH]1 (centres undefined)	none (no result: PNC assembly inh)
CCOc1ccc(N2C(=O)CC(Sc3nccc(C)n3)C2=O)cc1 (centres undefined)	PNC assembly inh inconclusive, ALDH1A1 inh inconclusive
Cc1cccc(NC(=O)CSc2nnc(CNC(=O)c3ccc(S(=O)(=O)N(C)C)cc3)n2-c2ccccc2)c1	ALDH1A1 inh 7.08µM, LMNA splice mod inconclusive
CCN1CCN(c2ncnc3c2cnn3-c2ccc(F)cc2)CC1	none (no result: HPGD block, PNC assembly inh, Luc counter, ALDH1A1 inh)
CCN(CC)c1cc2c(cc1F)c(=O)c(S(=O)(=O)c1cc(C)ccc1C)cn2Cc1ccccc1	none (no result: HPGD block, PNC assembly inh, Luc counter, ALDH1A1 inh)
COc1cccc(Nc2ncc3nc(C)c(=O)n(CCC#N)c3n2)c1	none (no result: PNC assembly inh, LMNA splice mod)
COc1ccccc1OCCn1cc(C#N)c2ccccc21	PNC assembly inh -119
Cc1cc(C)n(CCC(=O)Nc2ccc(Cl)cc2)n1	none (no result: HPGD block, PNC assembly inh, Luc counter, ALDH1A1 inh)
CCN(CC)C(=O)c1sc2c(c1C)c(=O)n(-c1ccc(Cl)c(Cl)c1)c(=O)n2Cc1cc(=O)n2c(C)cccc2n1	none (no result: HPGD block, PNC assembly inh, Luc counter, ALDH1A1 inh)
Nc1nnc(Cc2ccccc2)s1	ALDH1A1 inh 11µM
CCc1nn2c(=O)cc(COC(=O)c3ccccc3NC(=O)COc3ccc(F)cc3)nc2s1	none (no result: HPGD block, PNC assembly inh, Luc counter, ALDH1A1 inh)
COc1ccc(/C=N/NC(=O)c2cccc([N+](=O)[O-])c2)cc1OS(=O)(=O)c1ccc(C)cc1	ALDH1A1 inh 12.6µM
Cc1cccc(-n2c(CNC(=O)c3ccc(S(=O)(=O)N(C)C)cc3)nnc2SCC(=O)Nc2ccc(F)cc2)c1	PNC assembly inh inconclusive, ALDH1A1 inh 0.447µM
CC(Sc1n[nH]c(N)n1)C(=O)C12CC3CC(CC(C3)C1)C2 (centres undefined)	ALDH1A1 inh inconclusive
COc1cc(CN2CCNC(=O)C2CC(=O)NCCC2=CCCCC2)cc(OC)c1 (centres undefined)	ALDH1A1 inh 20µM, LMNA splice mod inconclusive (no result: HPGD block, PNC assembly inh)
COc1ccc(N2C(=O)CC(NCCNc3ccc([N+](=O)[O-])cn3)C2=O)cc1 (centres undefined)	PNC assembly inh -100, ALDH1A1 inh 1.8µM, LMNA splice mod inconclusive
Cc1cc2n(n1)CCCN2C(=O)Nc1ccc(Cl)cc1	none (no result: HPGD block, PNC assembly inh, Luc counter, ALDH1A1 inh)
Fc1ccc(NC(=S)NCCc2ccccc2)c(F)c1F	HPGD block 25µM, ALDH1A1 inh inconclusive
Cc1ccc(S(=O)(=O)NC2CCCc3ccccc32)cc1C (centres undefined)	ALDH1A1 inh 10µM
CCc1nc(NCCN2CCOCC2)c2oc3ccccc3c2n1	PNC assembly inh inconclusive, ALDH1A1 inh 0.89µM
O=C(O/N=C/c1ccc2c(c1)OCO2)c1ccccc1Cl	HPGD block inconclusive, Luc counter 11µM, ALDH1A1 inh inconclusive
O=C(CSc1nnc2ccccn12)N1CCc2ccccc2C1	HPGD block inconclusive, PNC assembly inh inconclusive, ALDH1A1 inh inconclusive
COc1ccc(/C=C2/SC(=S)N(CCC(=O)O)C2=O)cc1	ALDH1A1 inh inconclusive, LMNA splice mod inconclusive
CCN1CCN(Cc2c(O)ccc3c(C)c(-c4ccccc4)c(=O)oc23)CC1	none (no result: HPGD block, PNC assembly inh, Luc counter, ALDH1A1 inh)
CCN(CC)S(=O)(=O)c1ccc(NC2CCCc3ccccc32)nc1 (centres undefined)	PNC assembly inh -100, LMNA splice mod inconclusive
Cc1nc(N[C@@H](Cc2c[nH]c3ccccc23)C(=O)O)c2oc3ccccc3c2n1	HPGD block inconclusive
COc1ccc(C2NC(=S)N3C(c4ccc(OC)cc4)NC(=S)N23)cc1 (centres undefined)	HPGD block inconclusive, ALDH1A1 inh 11µM
Nc1c(-c2cccc(Cl)c2)cnn1-c1cccc(C(F)(F)F)c1	HPGD block 13µM
CCN(CC)CCCCCOc1ccccc1OC	ALDH1A1 inh 0.028µM
CN(C)c1ccc(/C=C(\C#N)c2ccccn2)cc1	Luc counter 7.9µM, ALDH1A1 inh 9.5µM, LMNA splice mod inconclusive
CC(C)c1ccc(Oc2cccc(C(=O)/C(C#N)=C/N(C)C)c2)cc1	HPGD block 16µM
Cc1ccc(C)c(CSc2nnc(-c3cccnc3)o2)c1	HPGD block 25.1µM, ALDH1A1 inh inconclusive
Cc1ccc(CSCCC(=O)N2CCN(c3ccc(F)cc3)CC2)cc1	none (no result: HPGD block, PNC assembly inh, Luc counter, ALDH1A1 inh)
